According to PubChem BioAssay AID651995 (Sanford-Burnham Center for Chemical Genomics, 2013):
In all, about 2,500 compounds went through this assay and about 480 (19%) were called active. Only a sample is shown. Unmarked numbers belong to inactive results.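 The calls were made as follows: active = mean inhibition above about 25% (limit read from the data); inactive = the rest.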

Experiment: inhibitors of Wnt3a-driven luciferase in Wnt-LIGHT cells – cell-based, luminescence, single concentration, counter-screen for Gli-SUFU antagonist project, confirmation (AID 651995)
Conditions: Wnt3a-driven luciferase reporter, at 6.25 µM, active compounds read high

With `Cc1ccc(S(=O)(=O)N2C[C@@H]3CCCC[C@@H]3[C@@H](C)[C@H]2c2cn(Cc3ccccc3)c3ccc(F)cc23)cc1` the inhibition was 30.5% (active).
With `Cc1c(Cl)c([N+](=O)[O-])nn1Cc1ccc(C(=O)N/N=C\c2cc(Cl)ccc2O)o1` the inhibition was 61.7% (active).
In the case of `CCOC(=O)c1cnc(-n2nc(C)cc2C)nc1NNc1cc(C)nc(-c2ccccc2)n1`, the inhibition is reported as 40.7% (active).
For `N#Cc1ccc(C(=O)Nc2nc(-c3cccs3)c(C(=O)C(F)(F)F)s2)cc1`, the inhibition was 65.1% (active).
For `c1c2c(cc3sc(N4CCCCC4)nc13)OCCO2`, the inhibition was 85.8% (active).
In the case of `COc1ccc(NS(=O)(=O)c2ccc(N3CCN(CCO)CC3)c([N+](=O)[O-])c2)cc1`, the inhibition is reported as 26.4% (active).

Going from `COc1ccccc1N1CCN(Cc2cc(OC)c3c(c2)OCO3)CC1` to `CCCOc1ccccc1C1CC(=O)Nc2cc3c(cc21)OCO3` (stereo not given), the inhibition rises from -25% to -18.6%.

Compared with `CCN(CC(=O)Nc1cc(Cl)ccc1C)C(=O)CSCc1ccc(C)cc1`, `Cc1ccc(-c2nc(CSCC(=O)NC3CCN(Cc4ccccc4)CC3)c(C)o2)cc1` is lower in inhibition: -8.43% for the first, -19.9% for the second.

Going from `C=CCOC(=O)C1=C[C@@H](c2ccc3c(c2)OCO3)C[C@@H](OCCCCO)O1` to `CN(C)CCN(C(=O)C1CCCCC1)c1nc2cc3c(cc2s1)OCO3`, the inhibition falls from -7.34% to -21.9%.

Going from `Cc1cc([N+](=O)[O-])c(-c2ccc(/C=N/n3cnnc3)o2)cc1Cl` to `N#CC(C#N)=CN=c1ccn(Cc2ccc(Cl)cc2Cl)cc1`, the inhibition rises from -8.22% to -5.79%.

First: O=[N+]([O-])c1ccc(N2CCN(CC(O)COc3ccccc3)CC2)cc1 (stereo not given)
Second: CN(C)C(CNC(=O)Cc1ccc([N+](=O)[O-])cc1)c1ccccc1 (stereo not given)
The inhibition of the first is lower: -30.2% for the first, -27% for the second.

Compared with `CC1(C)Cc2ccccc2/C(=C/C(=O)c2ccccc2)N1`, `CCN1/C(=C/C(=S)Nc2ccccc2)Sc2ccccc21` is lower in inhibition: 9.91% for the first, -77.3% for the second.

Going from `Cc1nn(C)c(Cl)c1CN1CCC(n2nccc2NC(=O)C2CCCC2)CC1` to `O=C(NC1CCN(C(=S)Nc2ccc(Cl)cc2)CC1)C1CCCCC1`, the inhibition rises from -36.2% to -1.08%.

First: CCCC1=Nc2cc(C(=O)NCc3ccco3)ccc2Sc2ccccc21
Second: COc1ccccc1CNC(=O)C1CCN(c2nc3ccccc3o2)CC1
The inhibition of the first is lower: -23.7% for the first, -23.3% for the second.

Compared with `CCc1c(C)[nH]c(=S)c(C#N)c1C`, `COc1ccc(NS(=O)(=O)c2ccc(NC(C)=O)cc2)cc1OC` is higher in inhibition: -19.5% for the first, 13.2% for the second.

In the case of `C=CCC1(CC=C)CCCN1C(=O)c1cc(COc2ccc(-n3cncn3)cc2)on1`, the inhibition is reported as -17%.
